From the supplement of paper PMC13380429
Where a name gives a salt, the structure may show the parent alone. Unmarked numbers belong to inactive results.

Tested on: Vero E6 infected with SARS-CoV-2
Test: inhibition of SARS-CoV-2 cytopathic effect; higher = more antiviral protection, active = above 15
Details: 48 h

Row | SMILES | inhibition of SARS-CoV-2 cytopathic effect (1 nM) [%] | inhibition of SARS-CoV-2 cytopathic effect (8.33 nM) [%] | inhibition of SARS-CoV-2 cytopathic effect (100 nM) | inhibition of SARS-CoV-2 cytopathic effect (833.33 nM) | inhibition of SARS-CoV-2 cytopathic effect (10000 nM)
1 | Cc1cnc(NC(=O)Nc2cc(Br)c(C)cc2OC[C@@H]2CNCCO2)cn1 | 1.08 | 0.44 | 1.44% | -2.34% | -10.4%
2 | C=CC(N)CCC(=O)O (stereo not given) [vigabatrin] | -9.39 | -9.03 | -9.5% | -11% | -9.82%
3 | N=C1NC(=O)/C(=C/c2ccc(O)cc2)S1 [mirin] | -0.65 | 0.66 | -0.71% | -3.88% | 1.33%
4 | CO[C@@]1(NC(=O)CSC[C@@H](N)C(=O)O)C(=O)N2C(C(=O)O)=C(CSc3nnnn3C)CS[C@@H]21 [cefminox] | -0.91 | 0.78 | -1.2% | -1.63% | 1.75%
5 | N[C@@H](CSC(c1ccccc1)(c1ccccc1)c1ccccc1)C(=O)O [S-trityl-L-cysteine] | -0.89 | -0.64 | -2.17% | -0.68% | -1.72%
6 | O=C(NC1CCC1)c1ccc(C#Cc2cccc(F)c2)nc1 | 0.19 | -1.61 | -2.31% | -1.49% | 2.23%
7 | C[C@@H](c1ccc2nccn2c1)n1nnc2ncc(-c3cnn(C)c3)nc21 [savolitinib] | 0.39 | -0.4 | -0.3% | 0.87% | 1.9%
8 | Cc1ccc(-c2ccc(C)cn2)nc1 [abametapir] | -4.6 | 1.76 | -1.42% | -3.2% | -1.76%
9 | CN(C)CCCC1(c2ccc(F)cc2)OCc2cc(C#N)ccc21 (stereo not given) [citalopram] | -0.29 | 2.58 | 1.49% | -0.995% | -4.99%
10 | Cc1c(C(=O)NC2CCCCC2)sc2nc3ccc(N)cc3n12 | 0.16 | -2.6 | -1.92% | -0.52% | 0.2%
11 | Cc1cc(C)n(-c2cccc([C@H](CC(=O)O)CN3CC[C@@H](CCc4ccc5c(n4)NCCC5)C3)c2)n1 [integrin-antagonist-1] | 6.72 | 7.35 | 0.83% | 0.99% | -0.92%
12 | N=C(N)NCCC[C@H](NC(=O)c1sccc1NS(=O)(=O)c1cccc2nsnc12)C(=O)O | -1.17 | 0.96 | 1.72% | 0.4% | 1.98%
13 | CC(C)C[C@H](NC(=O)CNC(=O)c1cc(Cl)ccc1Cl)B1OC(=O)C(CC(=O)O)(CC(=O)O)O1 | -0.89 | 1.36 | 21.2% (active) | 34.2% (active) | 18.7% (active)
14 | Cc1cccc(-c2nn3c(c2-c2ccnc4ccc(C(N)=O)cc24)CCC3)n1 | 0.85 | -0.43 | -0.97% | -0.85% | -1.59%
15 | COc1c(N2C[C@@H]3CCCN[C@@H]3C2)c(F)cc2c(=O)c(C(=O)O)cn(C3CC3)c12 [moxifloxacin] | 1.16 | 0.31 | 2.33% | 0.76% | 1.03%
16 | Nc1cc(C(F)(F)F)c(-c2cc(N3CCOCC3)nc(N3CCOCC3)n2)cn1 [buparlisib] | 2.05 | 0.38 | -0.73% | -3.58% | -12.6%
17 | CC(=O)Nc1ccccc1 [acetanilide] | -1.3 | 2.8 | 1.67% | 1.23% | 0.69%
18 | O=C(O)c1ccccc1S [o-mercapto-benzoic-acid] | -1.65 | -0.03 | 0.12% | -2.81% | -0.55%
19 | COC[C@H]1OC(=O)c2coc3c2[C@@]1(C)C1=C(C3=O)[C@@H]2CCC(=O)[C@@]2(C)C[C@H]1OC(C)=O [wortmannin] | -3.55 | -1.71 | -2.28% | -4.43% | -2.83%
20 | CCCCCCCC/C=C\CCCCCCCC(N)=O [oleamide] | -2.29 | -1.34 | -3.82% | 0.76% | 0.18%

Row | SMILES | inhibition of SARS-CoV-2 cytopathic effect (1 nM) [%] | inhibition of SARS-CoV-2 cytopathic effect (8.33 nM) [%] | inhibition of SARS-CoV-2 cytopathic effect (100 nM) | inhibition of SARS-CoV-2 cytopathic effect (833.33 nM) | inhibition of SARS-CoV-2 cytopathic effect (10000 nM)
21 | CC(=O)c1ccc(S(=O)(=O)NC(=O)NC2CCCCC2)cc1 [acetohexamide] | -0.51 | -0.35 | -0.58% | 0.37% | -0.22%
22 | O=c1[nH]c(=O)n([C@H]2C[C@H](O)[C@@H](CO)O2)cc1/C=C/Br [brivudine] | 1.67 | 0.21 | 0.44% | -0.42% | -0.09%
23 | CN(C)CCOc1ccc(/C(=C(/CCCl)c2ccccc2)c2ccccc2)cc1 [Toremifene citrate] | 0.8 | 0.55 | -0.55% | 0.65% | 3.86%
24 | COc1cn(-c2ccc(-n3cccn3)cc2F)nc(-c2ccnn2-c2ccccc2)c1=O | 1.53 | 3.16 | 0.79% | 2.26% | 0.75%
25 | O=Nc1c(-c2c(O)[nH]c3cc(Br)ccc23)[nH]c2ccccc12 [GSK-3-inhibitor-IX] | -0.14 | 0.68 | 1.64% | 13.8% | -4.11%
26 | CCCn1c(=O)[nH]c(=O)c2nc[nH]c21 [enprofylline] | 0.79 | 0.93 | 1.89% | 1.3% | 4.03%
27 | N#Cc1cccc(C(=O)Nc2cc(-c3ccccc3)nn2-c2ccccc2)c1 | 1.77 | 4.71 | 3.47% | 3.43% | 1.98%
28 | O=C(c1cn(Cc2cncn2Cc2ccc(Br)cc2)cc1-c1cccc2ccccc12)N1CCOCC1 | -2.2 | -3.17 | -1.58% | -0.44% | -3.78%
29 | O=C1N[C@@H]2[C@@H](O)[C@@H](O)[C@H](O)[C@@H](CO)N2C1=O [kifunensine] | 0.31 | 1.46 | 3.44% | 4.14% | 14.9%
30 | FC(F)(F)c1cccc(-c2noc(-c3cc(-c4ccccc4)c(C(F)(F)F)s3)n2)c1 | 1.19 | 0.95 | -0.54% | 1.01% | 1.68%
31 | CNCC(=O)O [sarcosine] | 0.02 | 0.73 | 0.05% | 2.03% | 0.53%
32 | Oc1ccc(C2CNCCc3c2cc(O)c(O)c3Cl)cc1 (stereo not given) [fenoldopam] | 5.49 | 1.3 | 4.35% | 0.98% | -5.61%
33 | CCCCCCCCCCCCCCOc1ccc(C(=O)O)o1 | -3.57 | 0.74 | 1.46% | -0.07% | 2.73%
34 | COc1ccc(COc2cc3oc(=O)c4cc(C(C)O)ccc4c3cc2OC)cc1 (stereo not given) [palomid-529] | 0.28 | -1.83 | 0.02% | -0.05% | 1.22%
35 | CC#C[C@]1(O)CC[C@H]2[C@@H]3CCC4=CC(=O)CCC4=C3[C@@H](c3ccc(N(C)C)cc3)C[C@@]21C [mifepristone] | -1.56 | 0.62 | 3.53% | -4.55% | 8.14%
36 | CC1(C)O[C@@H]2C[C@H]3[C@@H]4CCC5=CC(=O)C=C[C@]5(C)[C@H]4[C@@H](O)C[C@]3(C)[C@]2(C(=O)CO)O1 [desonide] | 1.41 | 2.82 | 5.19% | 5.19% | 1.37%
37 | COc1ccc(CC2NCCc3c2[nH]c2ccc(C)cc32)c(Cl)c1OC (stereo not given) | 0.04 | 1.87 | 6.67% | -1.77% | -7.05%
38 | CCC(CC)[C@H](NC(C)=O)[C@@H]1[C@H](O)[C@@H](C(=O)O)C[C@H]1NC(=N)N [peramivir] | -2.46 | -0.07 | 0.34% | 0.01% | -0.82%
39 | COCCc1ccc(OCC(O)CNC(C)C)cc1 (stereo not given) [metoprolol] | 2 | 1.22 | -0.12% | -0.66% | 1.25%
40 | Nc1ccn([C@@H]2O[C@@](CO)(CCl)[C@@H](O)[C@H]2F)c(=O)n1 | 3.35 | 2.02 | -3.04% | -0.34% | 2.59%
